Assay results published in PubChem BioAssay.

Experiments:
[1] = system: Human papillomavirus type 1a protein E7 (residues 44-93); assay: HPV1a E7 fragment binders on microarrays, primary screen, biochemical, small-molecule microarray, residues 44-93, 635 nm fluorescence (AID 1108); settings: small-molecule microarray binding, fluorescence 635 nm; higher = more signal;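 note: E7 fragment applied at 1 µg/mL in TBST for 1 h at 4 C; score combines spot fluorescence with its signal to noise ratio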
[2] = modulators of HCV replicon luciferase signal, primary screen, HCV replication inhibitor project, Huh7 cells, luciferase reporter (AID 1109); settings: 48 h, higher = more signal;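 note: huh7 hepatoma cells harbouring a luciferase neomycin HCV replicon reporter; luciferase luminescence as measure of HCV replicon replication; test concentration not given here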
[3] = biological target: Left-right determination factor 2 (Homo sapiens) (UniProt O00292); assay: LEFTY2 binders on small-molecule microarrays, primary screen, biochemical, small-molecule microarray, 635 nm fluorescence scan (AID 1110); settings: LEFTY2 binding, higher = more signal
Left-right determination factor 2 (Homo sapiens), sequence (O00292 whole entry, looked up): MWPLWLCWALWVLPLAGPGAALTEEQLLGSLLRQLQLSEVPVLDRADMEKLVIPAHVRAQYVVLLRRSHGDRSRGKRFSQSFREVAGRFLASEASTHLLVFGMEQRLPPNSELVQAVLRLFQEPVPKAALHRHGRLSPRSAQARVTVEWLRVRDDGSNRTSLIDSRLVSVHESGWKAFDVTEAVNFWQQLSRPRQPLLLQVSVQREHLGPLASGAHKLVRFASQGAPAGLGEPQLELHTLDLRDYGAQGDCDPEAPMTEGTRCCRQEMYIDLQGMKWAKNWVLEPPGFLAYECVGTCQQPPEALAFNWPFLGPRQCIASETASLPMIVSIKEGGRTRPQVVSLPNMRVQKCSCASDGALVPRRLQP

[4] = biological target: Calmodulin-1 (Homo sapiens) (UniProt P0DP23); assay: CALM1 binders on microarrays, EGTA buffer, profiling panel, biochemical, small-molecule microarray, Cy5-labelled CALM1 (AID 1111); settings: Cy5-CALM1 binding fluorescence, higher = more signal;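 note: labelled calmodulin applied in Tris saline Tween buffer holding calcium plus EGTA and DTT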
[5] = biological target: Calmodulin-1 (Homo sapiens) (UniProt P0DP23); assay: calcium-bound CALM1 binders on microarrays, profiling panel, artefact control for SMM control-protein annotation, biochemical, small-molecule microarray, Cy5-labelled CALM1, plus calcium (AID 1112); settings: Cy5-CALM1 binding fluorescence, higher = more signal;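 note: score merges spot fluorescence with signal to noise from triplicate slides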
[6] = small-molecule microarray binders of probe aWnt5a, primary screen, biochemical, biotinylated probe, 635/667 nm fluorescence (AID 1113); settings: higher = more signal;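 note: score merges 667 nm fluorescence intensity with signal-to-noise per printed feature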
[7] = small-molecule microarray binders of probe aShh, primary screen, biochemical, biotinylated probe, 635/667 nm fluorescence (AID 1114); settings: higher = more signal;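 note: probe is biotin-labelled aShh protein from a stem cell growth factor screen; measures binding of labelled protein to compounds printed on the slide; score merges feature fluorescence at 667 nm with signal-to-noise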
[8] = small-molecule microarray binders of probe aNog, primary screen, biochemical, biotinylated probe, 635/667 nm fluorescence (AID 1115); settings: higher = more signal;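 note: probe is biotinylated aNog protein used at 0.15 µg/mL for 1 h at 4 C; z-score combines 667 nm fluorescence of each spot with its signal to noise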
[9] = biological target: Torsin-1A-interacting protein 1 (Homo sapiens) (UniProt Q5JTV8); assay: LAP1 binders from COS7 cell lysate, primary screen, small-molecule microarray, 635/667 nm fluorescence (AID 1116); settings: COS7-hLAP1 lysate binding, 635 nm fluorescence, higher = more signal
Torsin-1A-interacting protein 1 (Homo sapiens), sequence (Q5JTV8 whole entry, looked up): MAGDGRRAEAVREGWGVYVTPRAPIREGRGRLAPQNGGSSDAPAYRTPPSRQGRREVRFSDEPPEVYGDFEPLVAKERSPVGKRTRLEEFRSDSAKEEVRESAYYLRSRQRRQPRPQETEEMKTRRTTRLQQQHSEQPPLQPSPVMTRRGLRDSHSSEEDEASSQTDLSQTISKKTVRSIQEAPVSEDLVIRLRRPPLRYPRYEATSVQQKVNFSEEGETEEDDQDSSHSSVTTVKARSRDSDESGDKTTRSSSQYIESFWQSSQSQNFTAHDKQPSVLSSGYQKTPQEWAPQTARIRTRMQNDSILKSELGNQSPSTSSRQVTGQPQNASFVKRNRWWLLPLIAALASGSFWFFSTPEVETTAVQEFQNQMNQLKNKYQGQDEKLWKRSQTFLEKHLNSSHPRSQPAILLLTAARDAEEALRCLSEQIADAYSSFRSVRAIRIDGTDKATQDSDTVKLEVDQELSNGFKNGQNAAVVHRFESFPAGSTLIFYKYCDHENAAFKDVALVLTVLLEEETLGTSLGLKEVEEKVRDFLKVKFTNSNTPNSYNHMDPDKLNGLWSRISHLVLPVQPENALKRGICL

[10] = biological target: Alpha-bungarotoxin (Bungarus multicinctus) (UniProt P60615); assay: alpha-bungarotoxin binders on microarray, profiling panel, artefact control for SMM control protein annotation, biochemical, small-molecule microarray, Alexa647 label, 635/667 nm fluorescence (AID 1117); settings: alpha-BTX-A647 binding fluorescence, higher = more signal
Alpha-bungarotoxin (Bungarus multicinctus), sequence (P60615 whole entry, looked up): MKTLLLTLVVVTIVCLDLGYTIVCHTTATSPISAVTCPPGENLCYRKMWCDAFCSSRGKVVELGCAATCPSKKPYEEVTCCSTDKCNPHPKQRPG

| Compound | composite z-score [1] | z-score [2] | composite z-score [3] | composite z-score [4] | composite z-score [5] | composite z-score [6] | composite z-score [7] | composite z-score [8] | composite z-score [9] | composite z-score [10] |
| --- | --- | --- | --- | --- | --- | --- | --- | --- | --- | --- |
| CC(C)N1CC=CC23O[C@@H]4C=CCOC(=O)[C@@H]4[C@H]2C(=O)N(CCCCCO)[C@@H]3C1=O (stereo not given in full) | -0.608 | -0.147 | -0.624 | 0.0459 | 0.395 | -0.18 | 0.0723 | -0.198 | 1.33 | -0.35 |
| O=C1O[C@H](c2ccccc2)[C@H](c2ccccc2)N2[C@H]1[C@@H](C(=O)NC[C@H](O)c1ccccc1)[C@]1(C(=O)Nc3ccc(C#CC4=CCCCC4)cc31)[C@H]2c1ccccc1OCCO | 1.06 | -3.16 | 0.155 | 1.42 | 0.944 | 0.0101 | 0.328 | 0.157 | 1.02 | 1.7 |
| COc1cc(CO)cc(I)c1O[C@H]1C=C(C(=O)NCCO)C[C@@H](N(C(=O)c2cc3ccccc3oc2=O)C2CCCCCC2)[C@@H]1O | -0.914 | -0.469 | -0.0138 | -0.23 | -0.769 | -0.096 | -0.349 | -0.267 | 0.155 | -0.29 |
| CCOC(=O)C[C@H]1[C@H](OC(=O)c2ccc(C(=O)c3ccccc3)cc2)[C@@H](NC(=O)Cc2ccc(OC)cc2)c2cc(OCCCO)ccc2N1C(=O)c1ccc2ccccc2n1 | 0.998 | -0.873 | 0.816 | 0.985 | 0.336 | -0.131 | -0.0709 | -0.526 | 0.566 | 0.738 |
| CC[C@@H]1C=C(C(=O)O)[C@H](c2cccc3ccccc23)N1S(=O)(=O)c1ccc(C)cc1 | 0.828 | 0.0731 | 0.132 | 1.45 | 0.725 | 0.0742 | -0.17 | 0.526 | 0.909 | -0.158 |
| NCCCCCCNC(=O)[C@H]1C[C@H]2C(=O)N[C@@H](Cc3ccccc3)C(=O)N2[C@H]1c1cccc(OCCO)c1 | 0.694 | 0.794 | 0.146 | 2.14 | 0.857 | -0.0718 | 0.356 | 0.0574 | 1.6 | 0.576 |
| COc1ccc([C@H]2OC[C@@H]3CCC(=O)N32)cc1 | 0.493 | 0.574 | 0.556 | -0.313 | -0.525 | -0.18 | 0.0062 | -0.324 | 0.493 | -0.122 |
| CCCC=C(CCC)[C@@H](NS(=O)(=O)c1ccc(Cl)cc1)c1ccc(C(=O)OC)cc1 | 1.31 | 0.677 | -0.0953 | -0.246 | -0.526 | -0.183 | -0.0386 | -0.201 | 0.892 | 1.29 |
| C=CC[C@]1(C(=O)NCc2ccccc2)N=C(c2ccc(OCCCO)cc2)O[C@H]1c1ccccc1CN=[N+]=[N-] | 1.42 | -2.42 | 0.13 | 0.764 | 0.358 | -0.001 | -0.0146 | -0.516 | 0.854 | 0.361 |
| CCOC(=O)C1=CC[C@@H](c2ccc(C(F)(F)F)cc2)N(S(=O)(=O)c2ccc(C)cc2)[C@H]1c1ccccc1 | 0.277 | -1.1 | 0.221 | 2.08 | 0.55 | 0.201 | 0.109 | 1.43 | 1.51 | 1.56 |
| COCCOC(=O)N1C(=O)[C@@]2(c3cc(C#CC4(O)CCCCCC4)ccc31)[C@H](c1ccccc1OCCO)N1[C@H](c3ccccc3)[C@H](c3ccccc3)OC(=O)[C@H]1[C@@H]2C(=O)N1CCc2cc(OC)c(OC)cc2C1 | 1.43 | -2.42 | 0.21 | 1.26 | 0.57 | -0.0704 | -0.0289 | 0.268 | 1.24 | 1.97 |
| O=C(CS)NCCCCCNC(=O)[C@@H]1C[C@@H]2C(=O)NCC(=O)N2[C@@H]1c1cccc(OCCO)c1 | 0.275 | -0.125 | 0.387 | 0.129 | -0.193 | -0.16 | -0.197 | -0.137 | 0.635 | -0.315 |
| C=CCN1C(=O)[C@]2(Cc3ccccc3)N=C(c3ccc(OCCCO)cc3)O[C@@H]2c2ccccc21 | 1.45 | -1.84 | 0.993 | 0.893 | -0.672 | -0.0519 | 0.531 | -0.802 | 0.251 | 1.04 |
| COC(=O)[C@@]1(Cc2ccc(OC)cc2)[C@H]2c3cc(C(=O)N4CCCC4)n(Cc4nc5ccccc5[nH]4)c3C[C@H]2CN1C(=O)c1ccccc1 | 1.38 | -2.61 | -0.413 | 2.7 | 1.54 | 0.216 | 0.215 | 2.39 | 2.79 | 1.07 |
| O=C1C2C=CC(C(O)c3ccc(-c4ccccc4)s3)N(Nc3ccccc3)C2C(=O)N1c1ccccc1 (stereo not given) | 1.47 | -0.978 | -0.44 | 1.45 | 0.133 | 0.105 | 0.634 | 1.38 | 0.537 | 1.46 |
| COC(=O)[C@@]1(CCC(=O)OC(C)(C)C)N=C(c2ccc(OCCCO)cc2)O[C@H]1c1ccccc1 | 0.255 | -1.79 | -0.211 | 0.0108 | -0.181 | -0.0161 | 0.351 | 0.711 | 0.692 | 0.629 |
| C#CCN1[C@H](/C=C/C2CC2)[C@H](Cc2ccccc2)OC(=O)[C@@H]1Cc1ccccc1 | -0.306 | -2.87 | 0.294 | -0.707 | -0.414 | -0.164 | -0.0066 | -0.401 | 0.0223 | 0.106 |
| O=C(NC1CC1)[C@@H]1c2ccccc2C(=O)N(Cc2cc(F)cc(C(F)(F)F)c2)[C@H]1c1ccc(CO)cc1 | 0.558 | -0.509 | -1.05 | -0.768 | -0.628 | -0.161 | -0.0709 | 0.0308 | 0.0706 | -0.405 |
